# Source: PubChem
# OTUD3 inh = inhibitors of human OTUD3 deubiquitinase; OTU domain-containing protein 3 (Homo sapiens), Q5T2D3; purified OTUD3, Ub-rhodamine fluorescence, 2 h; inhibition, % at 25 µM; 47,000 compounds, 0.7% hits; AID 1645858, 2021
# USP28 inh = inhibitors of human USP28 deubiquitinase. Ubiquitin carboxyl-terminal hydrolase 28 (Homo sapiens), Q96RU2. purified USP28, Ub-rhodamine cleavage fluorescence, 30 min. inhibition, % at 25 µM. 47,000 compounds, 3% hits. AID 1645857, 2021
# USP17 inh = inhibitors of human USP17 deubiquitinase; inhibition, % at 50 µM; 47,000 compounds, 6.5% hits; purified USP17, Ub-rhodamine cleavage fluorescence, 3 h; AID 1645855, 2021; Ubiquitin carboxyl-terminal hydrolase 17-like protein 5 (Homo sapiens), A8MUK1
# USP8 block = inhibitors of human USP8 deubiquitinase; purified USP8, Ub-rhodamine cleavage fluorescence, 30 min; inhibition, % at 20 µM; 47,000 compounds, 4.2% hits
# USP10 block = inhibitors of human USP10 deubiquitinase. inhibition, % at 20 µM. Ubiquitin carboxyl-terminal hydrolase 10 (Homo sapiens), Q14694. purified USP10, Ub-rhodamine fluorescence, 60 min. 47,000 compounds, 1.1% hits. AID 1645856, 2021
# USP30 block = inhibitors of human USP30 deubiquitinase | purified USP30, Ub-rhodamine cleavage fluorescence | inhibition, % at 25 µM | 47,000 compounds, 5.3% hits | AID 1645860, 2021
# * = called active by the depositor; i = inactive; x = no result shown. In the library only some 13% were active in any assay of this set; here they are far more common. Rule as the data show it: active = inhibition above about 30%; inactive = the rest.
SMILES,OTUD3 inh,USP28 inh,USP17 inh,USP8 block,USP10 block,USP30 block
CC1(C(=O)NC2CCCC2)Cn2c(ccc2-c2ccco2)C(=O)N1Cc1ccccc1 (centres undefined),-13,-10,30,57*,-6,-234
COc1cc(C(=O)Nc2cc(-c3ccc(F)c(F)c3)no2)cc(OC)c1OC,-13,-15,-9,43*,0,-22
Cc1nccc(C(=O)N2CCCC(c3ncc(Cc4ccc(F)cc4)o3)C2)n1 (centres undefined),-1,2,0,-2,0,0
Cc1c(CC(=O)N2CCN(c3ccccc3)CC2)c(=O)oc2c(C)c(O)ccc12,6,5,8,31*,13,23
COC(=O)c1ccccc1NC(=O)CSc1nc(C)nc2c1oc1ccccc12,0,-6,45*,4,2,8
Cc1ccc2oc(SCC(=O)NC(c3ccccc3)c3ccccc3)nc2n1,6,-3,-15,-69,2,0
CC(C)n1c(CC2CCN(S(=O)(=O)c3cccc4cccnc34)C2)nc2cccnc21 (centres undefined),0,-4,1,0,-1,-3
CCOc1cc(-c2cc3n(c(=N)c2C#N)CCc2cc4c(cc2-3)OCO4)ccc1OC,-132,-149,-132,-91,-5,i
CCN(Cc1ccccc1)C(=O)c1csc(C(=O)NC2CC2)n1,4,-2,2,2,1,13
COc1cccc(CNC(=O)CC(c2cccc(F)c2)n2cccc2)c1 (centres undefined),7,3,-22,-74,2,4
Cc1cccc(NC(=O)c2nc3c(=O)[nH]c4cc(C)ccc4n3n2)c1,-25,-11,35*,-35,10,-174
O=C(Cn1cc(C(=O)c2ccccc2)c(=O)c2cc(F)ccc21)Nc1ccc2c(c1)OCO2,-9,-13,-6,59*,26,-22
COc1ccc(-c2nnc(SCc3ccc(C#N)cc3)o2)cc1,-1,1,0,0,6,46*
COc1cc(O)c2c(=O)cc(C)oc2c1CC=C(C)C,1,30,38*,7,10,31*
Cc1ccc(CNC(=O)CCCn2c(=O)c3ccccc3n(Cc3cccc(F)c3)c2=O)cc1,1,0,39*,21,4,-1
COCCCn1c(C(=O)Nc2ccc(OC)cc2)cc2c(=O)n3ccccc3nc21,-6,-16,1,0,-2,-8
O=C(Cn1c(=O)n(Cc2ccc(C(=O)NC3CCCC3)cc2)c(=O)c2ccccc21)c1ccc(Cl)c(Cl)c1,10,3,19,21,23,12
CCOc1ccc2c(c1)c(=O)c(C(=O)c1ccc(F)cc1)cn2CC(=O)Nc1ccccc1,-1,-1,4,38*,28,0
O=C1CC(c2noc(-c3ccncc3)n2)CN1Cc1ccc(F)cc1 (centres undefined),-4,-9,0,-15,-4,-93
CCc1cc(=O)n(CC(=O)Nc2cccc(Cl)c2)c(N2CCOCC2)n1,-1,2,-6,-15,2,-8
CCCn1c(=O)c2sccc2n2c(CCC(=O)NC3CCCCCC3)nnc12,0,0,4,0,5,3
CC1=C(C(=O)OC2CCCC2)C(c2ccc(Cl)c([N+](=O)[O-])c2)CC(=O)N1 (centres undefined),4,6,13,0,6,15
Cc1ccc(S(=O)(=O)N2CCCC(c3nc(-c4cccnc4)no3)C2)cc1C (centres undefined),-6,-7,-5,-6,0,-3
O=C(NCCc1nc2ccccc2n1Cc1ccccc1F)c1ccc(Cl)cc1,2,3,10,17,30*,30
CCc1ccc(NS(=O)(=O)c2c[nH]c3ccc([N+](=O)[O-])cc23)cc1,13,25,60*,2,14,66*
CCOC(=O)N1CCN(C(=O)c2ccc(CNS(=O)(=O)c3ccc(NC(C)=O)cc3)cc2)CC1,10,10,17,22,3,23
Cc1ccc(S(=O)(=O)CC(=O)Nc2ccc(-c3nc4ccccc4s3)c(O)c2)cc1,-6,0,-23,80*,27,-58
